Bioassay records from PubChem.
A selection: hits, their analogues and other compounds. The true share with any hit is near 2%.
697 NFkB inh = inhibitors of the PMA/ionomycin-induced NF-kB reporter in 697 B cells | 697 B-cell NF-kB luciferase reporter, 16 h | AID 435022 | 330,000 tested, 0.33% active | inhibition, % at 4 µM; in the data active means inhibition above about 35%
Beta apoptosis = blocks beta cell apoptosis. AID 435005. 300,000 tested, 0.8% active. protection from apoptosis, % (no concentration beside the values). INS-1E cytokine-induced death, ATP luminescence, 48 h; percent of positive-control rescue, neutral wells zero;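 active means Every replicate reaches about 75%, or at least half do and their mean reaches it too, limit read from the data; inconclusive means At least half of replicates reach the limit but their mean does not; inactive means Under half of replicates reach the limit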;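 further: higher means more ATP so stronger rescue from cytokine killing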
Shn3 3UTR inh = inhibitors of Schnurri-3 3'UTR reporter in osteoblasts. 360,000 tested, 0.52% active. Clone20 osteoblast Shn3 3'UTR firefly luciferase, 24 h. inhibition, % at 12.5 µM;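 active means mean inhibition of at least 75% with every replicate also reaching 75%; inconclusive means mean inhibition at least 75% but some replicate below; inactive means mean inhibition below 75%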
Calb FLC = affects C. albicans growth with fluconazole; C. albicans CaCi-2 (fluconazole-resistant clinical isolate) + fluconazole, Alamar Blue growth, 48 h; growth inhibition, % (no concentration beside the values); 300,000 tested, 0.57% active;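 active means growth inhibition above about 58% in most replicates, limit read from the data, passing the limit was not always enough; inconclusive means exactly half the replicates above a set limit; inactive means most replicates below a set limit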;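 further: all wells also contain fluconazole at 8 µg/ml as a sub-toxic cotreatment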
Jurkat NFkB inh = inhibitors of the PMA/ionomycin-induced NF-kB reporter in Jurkat cells | PMA/ionomycin-induced NF-kB luciferase reporter, luminescence | inhibition, % at 4 µM | 330,000 tested, 0.53% active; in the data active means inhibition above about 50%
Jurkat NFkB conf = inhibitors of the PMA/ionomycin-induced NF-kB reporter in Jurkat cells, retest; inhibition, % at 4 µM; AID 435020; Jurkat NF-kB luciferase, 16 h; shares compounds with Jurkat NFkB inh; 2,700 tested, 27% active;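 active means inhibition reaching about 45% at 4 µM in either replicate, limit read from the data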
Of the large screens only hits and unclear results are named; the others gave an inactive call (follow-up assays come after a bar, where shown).

CCCC(=O)N1CCN(c2ccc(NC(=O)c3ccc([N+](=O)[O-])o3)cc2)CC1	none (no result: 697 NFkB inh, Beta apoptosis, Jurkat NFkB inh)
O=C(NCCc1ccccc1)C(=O)NCC1CCCN1S(=O)(=O)c1ccccc1 (stereo unspecified)	Jurkat NFkB inh 56 | Jurkat NFkB conf inactive
O=C1N(c2ccccc2)C[C@@H]2C[C@@H](c3cc4ccccc4o3)N3CCC[C@@]123	Shn3 3UTR inh 97, Jurkat NFkB inh 72 (no result: Beta apoptosis) | Jurkat NFkB conf inactive
COc1cccc(CN(C)C(=O)c2ccc(OCC(=O)Nc3cccc(C(F)(F)F)c3)c(OC)c2)c1	Shn3 3UTR inh 86.4, Jurkat NFkB inh 55.8 | Jurkat NFkB conf 61.5
Cc1nnc2sc(SCC(=O)Nc3ccc(Br)cc3)nn2c1=O	none
Cc1ncoc1C(=O)NC1CCCc2c1cnn2-c1ccc(C(C)(C)C)cc1 (stereo unspecified)	Jurkat NFkB inh 60 (no result: Beta apoptosis) | Jurkat NFkB conf 59
COc1cccc(NC(=O)CSc2nnc(-c3ccc(C)cc3)o2)c1	none | Jurkat NFkB conf inactive
COc1ccc(Nc2nc(-c3sc(C)nc3C)cs2)cc1	Jurkat NFkB inh 51 | Jurkat NFkB conf inactive
CCOC(=O)c1[nH]c(C)c(C(=O)Nc2cc(Cl)ccc2C)c1C	Jurkat NFkB inh 68.7 | Jurkat NFkB conf 56.1
CCOc1ccc2ccccc2c1C(=O)N1CCN(c2ccccc2)CC1	Jurkat NFkB inh 68 | Jurkat NFkB conf inactive
O=C(NC(=S)Nc1ccc2cn[nH]c2c1)c1ccccc1	none
CCN(CC)S(=O)(=O)c1ccc(NC(=O)c2ccc(CN3CCOCC3)cc2)cc1	Jurkat NFkB inh 58 | Jurkat NFkB conf 58
CCOC(=O)N1CCC(NC(=O)c2ccc3c(c2)N=C(CC)c2cc(C)ccc2S3)CC1	none
CSc1ncc(Cl)c(C(=O)Nc2ccc(S(=O)(=O)Nc3nccc(C)n3)cc2)n1	none
OCc1ccccc1SSc1ccccc1CO	none (no result: Shn3 3UTR inh)
COc1cc(C(=O)N2CCN(c3cccc(C)c3C)CC2)cc(OC)c1OC	Jurkat NFkB inh 63 | Jurkat NFkB conf inactive
O=S(=O)(c1ccc(S(=O)(=O)N(Cc2ccccc2)Cc2ccco2)cc1)N1CCCC1	none
Clc1nc2ccccc2cc1-c1nnn(-c2ccccc2Br)n1	none
CCCC(=O)Nc1nc2ccc(NC(=O)c3ccccc3F)cc2s1	Jurkat NFkB inh 60 | Jurkat NFkB conf inactive
COc1ccccc1N=Nc1nc(-c2ccccc2)c(-c2ccccc2)[nH]1	none (no result: 697 NFkB inh, Jurkat NFkB inh)
CN1CCN(c2nc(-c3ccco3)cc(C(F)(F)F)n2)CC1	none
COc1ccc(OC)c(-c2nnc3n2N=C(c2ccc(OC)c(OC4CCCC4)c2)CS3)c1	Jurkat NFkB inh 79 (no result: Calb FLC) | Jurkat NFkB conf 63
CCOC(=O)Nc1nc(-c2ccccc2)c(C(=O)c2ccccc2)s1	Jurkat NFkB inh 51 | Jurkat NFkB conf 50
Clc1ccc(-c2cn3c(n2)-c2ccccc2C3)cc1Cl	none | Jurkat NFkB conf inactive
Cc1cc(NCCCn2ccnc2)n2ncc(-c3ccc(Cl)cc3)c2n1	none | Jurkat NFkB conf inactive
Cc1noc(C)c1COc1cccc(C(=O)Nc2ccc(Br)cc2F)c1	Jurkat NFkB inh 61 (no result: Calb FLC) | Jurkat NFkB conf inactive
O=[N+]([O-])c1ccc(N=Nc2ncc[nH]2)cc1	Jurkat NFkB inh 82 | Jurkat NFkB conf inactive
Cc1cccnc1NC(=O)CCC(=O)c1cccs1	none (no result: Calb FLC)
CCOc1ccccc1C(=O)N1CCN(c2cccc(Cl)c2)CC1	Jurkat NFkB inh 81 | Jurkat NFkB conf inactive
CCOc1ccccc1-n1c(CN2CCN(C(=O)c3ccco3)CC2)nc2ccccc2c1=O	Jurkat NFkB inh 95 | Jurkat NFkB conf inactive
O=c1[nH]c(CN2CCN(c3ccc(O)cc3)CC2)nc2scc(-c3ccc(Cl)cc3)c12	Jurkat NFkB inh 60 | Jurkat NFkB conf inactive
CCCCOC(=O)Nc1nc2ccccc2s1	none | Jurkat NFkB conf inactive
O=C(Oc1ccc(Cl)c2cccnc12)c1cccnc1	none (no result: Beta apoptosis)
Cc1cnc(NC(=O)c2sc3ccccc3c2Cl)s1	none
C[C@@H]1C=CC(=O)O[C@@H]1c1ccc(Cl)cc1	Jurkat NFkB inh 96 (no result: Shn3 3UTR inh) | Jurkat NFkB conf 97
CC1CCN(S(=O)(=O)c2cc(F)ccc2CN2C(=O)c3cccnc3C2=O)CC1	none
COc1ccc(COc2cc(-c3cccc(OC)c3)nc3ccc(NC(=O)c4ccc(OC)cc4)cc23)cc1	none
O=S1(=O)Nc2c(ccc3cccnc23)-c2ccccc21	Shn3 3UTR inh 88, Jurkat NFkB inh 69 | Jurkat NFkB conf 54
O=C(c1nnsc1S(=O)c1ccc(Cl)cc1)N1CCOCC1 (stereo unspecified)	Shn3 3UTR inh 94, Jurkat NFkB inh 70 (no result: Beta apoptosis) | Jurkat NFkB conf inactive
O=C(CN1CCCc2ccccc21)N/N=C/c1ccccc1	none
Cc1cc(NC(=O)Nc2cccc([N+](=O)[O-])c2)no1	none
Cc1cc(C)cc(C(=O)NC(=S)Nc2ccc(-c3cc4ccccc4oc3=O)cc2)c1	none
Cc1ccc2nc(-c3ccc4c(c3)OCCO4)cn2c1	Jurkat NFkB inh 83 | Jurkat NFkB conf 51
CCN(CC(=O)NC1CCS(=O)(=O)C1)c1ccc(S(=O)(=O)N(CC)CC)cc1[N+](=O)[O-] (stereo unspecified)	none (no result: Calb FLC)
CC1=C(C(=O)OCc2ccc3c(c2)OCO3)C(c2ccc(F)cc2)NC(=O)N1 (stereo unspecified)	Jurkat NFkB inh 59.3 | Jurkat NFkB conf inactive
Cc1ccc(NC(=S)c2ccc(N(C)C)cc2)cc1	none | Jurkat NFkB conf inactive
Nc1ccc(C(=O)Nc2nc3ccccc3s2)cc1	none | Jurkat NFkB conf inactive
O=C(Nc1ccc(N2CCCCC2)cc1)c1ccc(F)cc1	none | Jurkat NFkB conf inactive
O=C1C=CC(=O)N1	none (no result: Calb FLC)
Cc1cn([C@H]2C[C@H](O)[C@@H](CNCc3cnc(N4CCOCC4)s3)O2)c(=O)[nH]c1=O	none (no result: 697 NFkB inh, Beta apoptosis, Calb FLC, Jurkat NFkB inh)
COc1ccccc1-c1nnc(NC(=O)c2ccc3c(c2)OCO3)s1	Jurkat NFkB inh 57 | Jurkat NFkB conf inactive
CCOc1ccc(NCCC(O)c2ccc(F)cc2)cc1 (stereo unspecified)	none
CSc1ccc(/C=N/NC(=O)CNc2cccc3ccccc23)cc1	none
O=C(NCc1ccon1)C1CCC(=O)N(CCc2cccc(F)c2)C1 (stereo unspecified)	none (no result: Beta apoptosis)
CCc1nc2ccc(C(=O)NCCc3c[nH]c4ccccc34)cn2c1N(C)Cc1ccc(N(C)C)cc1	none (no result: 697 NFkB inh, Beta apoptosis, Calb FLC, Jurkat NFkB inh)
CCC(=O)NC(=S)Nc1ccc(NC(=O)c2ccco2)cc1	none
O=C(Nc1ccccc1F)C1CCCN1S(=O)(=O)c1ccc(Cl)cc1 (stereo unspecified)	none (no result: Calb FLC)
CCOC(=O)c1ccc(NC(=O)c2cnccn2)cc1	none (no result: Beta apoptosis)
CCCCOC(=O)C[N+](C)(C)CCOC1CC2CCC1(C)C2(C)C (stereo unspecified)	Calb FLC inconclusive
COc1ccc(N2CC(C(=O)Nc3ccccc3N3CCCC3)CC2=O)c(OC)c1 (stereo unspecified)	Jurkat NFkB inh 58 | Jurkat NFkB conf inactive
Nc1nc(-c2cccnc2)nc2sc3c(c12)CCCC3	none | Jurkat NFkB conf inactive
Cc1cc(NC(=O)CCC(=O)N(Cc2ccco2)C2(C(=O)NC3CCCCC3)CCCC(C)C2)no1 (stereo unspecified)	none
Nc1c(C(=O)Nc2ccc3c(c2)OCCO3)nnn1Cc1cccc(Cl)c1	none
